The full list was thinned out, with hits kept by preference.
AMPAR-TARP mod: modulates AMPAR-stargazin complexes. calls only at 30 µM. AID 1259245. HEK293 GluA2+stargazin, membrane potential dye (FDSS), glutamate EC50; hits were called plate by plate, in both directions. O88602+P19491. hit rate 3.5% among 40,000;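 active = any of four per-well response measures lying three or more SD from its plate-wide compound average, in either direction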
GIRK2 activator: Activators of human GIRK2-containing channels. P48051. HEK293 GIRK2/NPY4 cells, thallium flux fluorescence. activation (% efficacy), % for hits at 37.5 µM. 34,000 tested, under 10 active;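 active = primary screen hit, no activity in plain HEK293 cells, and in GIRK2-only cells above 5% efficacy rising with concentration; inactive = the rest, including fluorescent compounds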;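 also: efficacy is normalized control-subtracted fluorescence 15 s after thallium addition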
Target sequence (P48051 whole entry, looked up): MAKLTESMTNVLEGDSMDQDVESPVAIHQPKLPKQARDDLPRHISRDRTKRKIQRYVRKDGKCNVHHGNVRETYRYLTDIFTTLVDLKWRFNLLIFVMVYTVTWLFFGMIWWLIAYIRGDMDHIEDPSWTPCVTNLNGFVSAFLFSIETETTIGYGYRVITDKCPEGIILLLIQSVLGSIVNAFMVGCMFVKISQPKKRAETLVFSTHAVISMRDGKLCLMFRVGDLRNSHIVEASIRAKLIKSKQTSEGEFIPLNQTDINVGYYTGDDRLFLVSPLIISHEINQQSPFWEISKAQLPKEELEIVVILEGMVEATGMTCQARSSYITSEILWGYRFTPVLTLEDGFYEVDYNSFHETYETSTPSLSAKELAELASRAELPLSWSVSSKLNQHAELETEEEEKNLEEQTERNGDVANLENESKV
* marks the source's active call; other numbers are inactive results; i = inactive; . = no result given; + = active, no number.

SMILES | AMPAR-TARP mod | GIRK2 activator
O=C(Nc1ccc(CC(=O)N2CCC(O)CC2)cc1)c1cc(-c2ccco2)on1 | . | i
O=C(CN1CCC2(CC1)NC(=O)N(Cc1ccc(Cl)cc1)C2=O)c1ccc(Cl)cc1 | i | i
CC(C)S(=O)(=O)c1ccc(C(=O)Nc2nc3c(s2)CSc2ccccc2-3)cc1 | i | i
COc1ccc(-c2ccc(=O)n(CCCC(=O)Nc3cc(C)ccc3C)n2)cc1OC | i | i
CCOc1ccc(-n2nnnc2SC(C)C(=O)Nc2cc(C)on2)cc1 (stereo not drawn) | + | .
O=C(CCc1ccccc1)N1CCc2cc(S(=O)(=O)NC3CCCC3)ccc21 | i | i
O=C(NCCCn1cccc1)c1c(F)cccc1F | + | i
Cc1ccc(NS(=O)(=O)c2ccc(F)cc2)cc1N1CCCCC1=O | + | i
O=c1[nH]c2c(s1)C1c3ccccc3OC3CCCC(S2)C31 (stereo not drawn) | + | .
O=C(CSc1nc(-c2ccco2)cc(C(F)(F)F)n1)N1CCSCC1 | i | .
COc1cc(/C=C/C(=O)Nc2nncs2)cc(OC)c1OC | + | i
Cn1c(=O)c2c(nc3n2CC(c2ccc(F)cc2)=NN3CCN2CCOCC2)n(C)c1=O | + | i
O=C(c1cnn(-c2ccccc2)n1)N1CCC(Cn2cnc3ccccc32)CC1 | i | i
O=C(Nc1nc(CCC(=O)N2CCc3ccccc32)cs1)c1ccc(F)cc1 | i | i
Cc1c(Cl)cccc1NC(=O)c1ccc(=O)n(Cc2cccc([N+](=O)[O-])c2)c1 | i | i
COc1ccc(-c2ccc(=O)n(CCNS(=O)(=O)c3cc(C)c(C)cc3C)n2)cc1 | + | .
O=C(Nc1nc(-c2ccncc2)cs1)C1CCN(S(=O)(=O)c2cccs2)CC1 | + | .
Cc1cc(C)c2c(n1)nn1c(N3CCN(Cc4ccccc4)CC3)cc(C)nc21 | + | i
CN1C2=C(C(=O)CC(C)(C)C2)C(c2cc(Br)ccc2O)C2=C1CC(C)(C)CC2=O | + | .
COC(=O)c1cc(-c2ccc(F)c(F)c2)nc2c1c(C)nn2C1CCS(=O)(=O)C1 (stereo not drawn) | . | i
Cc1ccc(N2CCn3c2nn(CC(=O)Nc2cc(C)ccc2C)c(=O)c3=O)cc1 | i | i
COc1ccc(-n2nnc3c(N4CCN(C(=O)c5ccccc5Cl)CC4)ncnc32)cc1 | i | .
COc1ccc(S(=O)(=O)CCC(=O)Nc2nc3ccc(Br)cc3s2)cc1 | + | i
Cc1ccc(CNC(=O)c2cc3c(=O)n4cccc(C)c4nc3n(CCO)c2=N)cc1 | i | i
COC(=O)c1sc2ccccc2c1NC(=O)c1c(C)cnn1C | . | i
SMILES | AMPAR-TARP mod | GIRK2 activator
CSc1cccc(NC(=O)c2n[nH]c3ccccc23)c1 | i | i
COc1ccc(S(=O)(=O)NC(C)(C)CO)cc1N(C)S(=O)(=O)c1ccc(C)cc1 | i | .
COc1cccc(C(=O)NCCS(=O)(=O)N2CCOCC2)c1 | i | .
Cn1c(=O)[nH]c(=O)c2c1nc(N1CCC(C(N)=O)CC1)n2CCCc1ccccc1 | i | .
Cc1ccnc(NC(=O)Cc2cc(-c3ccccc3F)on2)c1 | + | i
O=C(Cc1csc(Nc2cccc(Cl)c2)n1)NCc1ccccc1 | i | i
COC(=O)c1sccc1S(=O)(=O)N(CC(=O)Nc1ccc(OC)cc1)c1ccccc1 | i | i
CCN1CCN(c2nc3c(c(=O)[nH]c(=O)n3C)n2CCCOc2ccccc2)CC1 | + | .
Cc1ccc2c(c1)N(C(=O)Cn1c3ccccc3c3ncn(Cc4ccccc4)c(=O)c31)CCO2 | . | i
O=C(Cn1c(-c2cnccn2)nc2ccccc21)Nc1ccc(F)c(Cl)c1 | + | i
Cn1cccc1C(CNC(=O)C1CCN(S(C)(=O)=O)CC1)N1CCCC1 (stereo not drawn) | + | i
Cc1ccc(NC(=O)N2CCN(c3ccc(Nc4cccc(C)n4)nn3)CC2)c(C)c1 | . | i
Cn1ccnc1N1CCN(C(=O)c2ccc3c(c2)OCO3)CC1 | i | i
COc1ccc(NC(=O)Cn2c(=O)n(C(C)C)c(=O)c3nscc32)cc1OC | i | i
Cc1c(C(=O)Nc2sc3c(c2C#N)CCCC3)nnn1-c1ccccc1 | i | i
CCCCN(C)C(=O)c1snc(C(=O)NCC)c1N | i | i
Cc1cc(C)n(-c2ccc(N3CCN(C(=O)COc4ncccn4)CC3)nn2)n1 | . | i
O=C(Cc1cc(-c2ccc3c(c2)OCO3)on1)NCc1ccc2c(c1)OCO2 | i | i
CCc1cc(CC)n(-c2nc3c(c(=O)n(CC(C)C)c(=O)n3C)n2CCOC)n1 | i | .
CCOc1ccc2ccccc2c1C(=O)NCc1ccsc1 | + | i
O=C(Cc1csc(Nc2ccc(OC(F)(F)F)cc2)n1)Nc1ccc2c(c1)OCO2 | i | i
O=C(Nc1nc(-c2cccnc2)cs1)C1CCN(S(=O)(=O)c2ccc(Cl)s2)CC1 | + | .
CC1Cc2cc(-c3cc(CC(=O)NCc4cc(-c5cccs5)on4)no3)ccc2O1 (stereo not drawn) | i | i
